Test in all cases: growth (OD600 after 10 h); higher = more growth (less inhibition)
Experiment [1] relates to E. coli TESEC Alr+ wild-type control. The note with it: compound 0.1 mM; raw OD600 reference: median of DMSO wells 0.241, cell-free background 0.041. As to the method:
(§1)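 TESEC Mtb Alr E. coli, or the Alr+ wild-type control, in 384-well plates with Prestwick library compounds at 0.1 mM and 1% DMSO, across arabinose induction levels of 1E3 to 1E7 nM. Growth is read as OD600 after 10 h at 37 °C in triplicate biological replicates.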

Experiment [2] relates to E. coli TESEC Mtb Alr. The note with it: compound 0.1 mM. As to the method:
as §1

A further experiment concerns E. coli TESEC Mtb Asd. The note with it: compound 0.1 mM. As to the method: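 TESEC E. coli strains in which the native enzyme is deleted and replaced by arabinose-inducible Mtb Asd, DapB, CysH or TrpD, each grown in its selective medium. Strains were screened against the Prestwick library at 0.1 mM and 1% DMSO in 384-well format at low and high arabinose induction. Growth is read as OD600 after 10 h in triplicate.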

Experiment [3] has as its system E. coli TESEC Mtb Alr. The note with it: compound 0.1 mM. As to the method:
(§2)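 TESEC Mtb Alr E. coli (ΔaraC ΔtolC ΔentC Δalr ΔdadX, arabinose-inducible Mtb Alr) or the Alr+ wild-type control strain, grown in defined M9-fructose medium without D-alanine in 96-well plates with Prestwick library compounds at 0.1 mM and 1% DMSO. Low Alr induction is 0.1 µM arabinose and high induction is 10 mM arabinose.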
The source holds these as a separate data set.

The test system of experiment [4] is E. coli TESEC Alr+ wild-type control. The note with it: compound 0.1 mM; raw OD600 reference: median of DMSO wells 0.49, cell-free background 0.052. As to the method: as §2
Setting [5] is: arabinose 1000 nM, raw OD600 reference: median of DMSO wells 0.294, cell-free background 0.041.
Setting [6] is: arabinose 10000 nM, raw OD600 reference: median of DMSO wells 0.264, cell-free background 0.041.
The mark [7] stands for this setting: arabinose 100000 nM, raw OD600 reference: median of DMSO wells 0.201, cell-free background 0.041.
[8] abbreviates: arabinose 1000000 nM, raw OD600 reference: median of DMSO wells 0.193, cell-free background 0.041.
[9] abbreviates: arabinose 10000000 nM, raw OD600 reference: median of DMSO wells 0.146, cell-free background 0.041.
[10] abbreviates: arabinose induction (level): High, raw OD600 reference: median of DMSO wells 0.331, cell-free background 0.041.
Setting [11] is: arabinose induction (level): Low, raw OD600 reference: median of DMSO wells 0.417, cell-free background 0.041.
Setting [12] is: arabinose 100 nM, raw OD600 reference: median of DMSO wells 0.413, cell-free background 0.052.
[13] abbreviates: arabinose 10000000 nM, raw OD600 reference: median of DMSO wells […], cell-free background 0.052.

Counter-ions that a name gives are not always drawn. ± gives the standard deviation of the averaged measurements.

`O=P1(N(CCCl)CCCl)NCCCO1` (stereo unspecified) [Cyclophosphamide]: the growth in experiment [1] turned out to be 0.2382 ± 0.0022; with E. coli TESEC Mtb Alr [2] (setting [5]), 0.271 ± 0.011; with E. coli TESEC Mtb Alr [2] (setting [6]) it was 0.276 ± 0.0047; in the experiment on E. coli TESEC Mtb Alr [2] (setting [7]) it was 0.18 ± 0.021; in the experiment on E. coli TESEC Mtb Alr [2] (setting [8]), 0.204 ± 0.022; in the experiment on E. coli TESEC Mtb Alr [2] (setting [9]), 0.137 ± 0.0039. The growth was determined as 0.341 ± 0.066 with E. coli TESEC Mtb Asd (setting [10]), 0.446 ± 0.014 in the experiment on E. coli TESEC Mtb Asd (setting [11]), 0.4139 ± 0.003 in the experiment on E. coli TESEC Mtb Alr [3] (setting [12]) and 0.314 ± 0.012 with E. coli TESEC Mtb Alr [3] (setting [13]).

`CN1C(=O)CCS(=O)(=O)C1c1ccc(Cl)cc1` (stereo unspecified) [Chlormezanone]: the growth worked out at 0.244 ± 0.0034 in experiment [1]; 0.298 ± 0.018 in the experiment on E. coli TESEC Mtb Alr [2] (setting [5]); 0.256 ± 0.0031 with E. coli TESEC Mtb Alr [2] (setting [6]); 0.256 ± 0.012 in the experiment on E. coli TESEC Mtb Alr [2] (setting [7]); 0.188 ± 0.013 with E. coli TESEC Mtb Alr [2] (setting [8]); 0.146 ± 0.005 in the experiment on E. coli TESEC Mtb Alr [2] (setting [9]). Also, the growth with E. coli TESEC Mtb Asd (setting [10]) is 0.328 ± 0.08; in the experiment with E. coli TESEC Mtb Asd (setting [11]), 0.407 ± 0.066; in experiment [4] it was 0.615 ± 0.1; with E. coli TESEC Mtb Alr [3] (setting [12]), 0.408 ± 0.011; in the experiment on E. coli TESEC Mtb Alr [3] (setting [13]), 0.367 ± 0.0068.

On to `CO[C@]12C[C@@H](COC(=O)c3cncc(Br)c3)CN(C)[C@@H]1Cc1cn(C)c3cccc2c13` [Nicergoline], for which the growth in experiment [1] was 0.174 ± 0.0043; with E. coli TESEC Mtb Alr [2] (setting [5]), 0.184 ± 0.0071; in the experiment with E. coli TESEC Mtb Alr [2] (setting [6]) it was 0.194 ± 0.0054; in the experiment with E. coli TESEC Mtb Alr [2] (setting [7]), 0.223 ± 0.0047; in the experiment with E. coli TESEC Mtb Alr [2] (setting [8]), 0.102 ± 0.0052; with E. coli TESEC Mtb Alr [2] (setting [9]), 0.184 ± 0.0056. For the same compound, the growth turned out to be 0.221 ± 0.021 in the experiment with E. coli TESEC Mtb Asd (setting [10]), 0.279 ± 0.056 in the experiment with E. coli TESEC Mtb Asd (setting [11]), 0.416 ± 0.005 in the experiment on E. coli TESEC Mtb Alr [3] (setting [12]) and 0.268 ± 0.015 with E. coli TESEC Mtb Alr [3] (setting [13]).

Turning to `CC(NC(C)(C)C)C(=O)c1cccc(Cl)c1` (stereo unspecified) [Bupropion hydrochloride], the growth was determined as 0.226 ± 0.0027 in experiment [1]; 0.283 ± 0.018 with E. coli TESEC Mtb Alr [2] (setting [5]); 0.257 ± 0.0069 in the experiment with E. coli TESEC Mtb Alr [2] (setting [6]); 0.229 ± 0.023 in the experiment with E. coli TESEC Mtb Alr [2] (setting [7]); 0.171 ± 0.0039 in the experiment on E. coli TESEC Mtb Alr [2] (setting [8]); 0.136 ± 0.0076 with E. coli TESEC Mtb Alr [2] (setting [9]). Besides, the growth in the experiment on E. coli TESEC Mtb Asd (setting [10]) was 0.356 ± 0.055; in the experiment on E. coli TESEC Mtb Asd (setting [11]), 0.41 ± 0.03; with E. coli TESEC Mtb Alr [3] (setting [12]), 0.404 ± 0.012; in the experiment on E. coli TESEC Mtb Alr [3] (setting [13]), 0.365 ± 0.0095.

Take `COc1ccc(OC)c(C(O)C(C)N)c1` (stereo unspecified) [Methoxamine hydrochloride]: the growth in experiment [1] stood at 0.241 ± 0.0052; in the experiment on E. coli TESEC Mtb Alr [2] (setting [5]), 0.292 ± 0.0063; in the experiment with E. coli TESEC Mtb Alr [2] (setting [6]), 0.27 ± 0.005; with E. coli TESEC Mtb Alr [2] (setting [7]), 0.212 ± 0.024; with E. coli TESEC Mtb Alr [2] (setting [8]) it was 0.187 ± 0.003; in the experiment on E. coli TESEC Mtb Alr [2] (setting [9]), 0.148 ± 0.0068. Besides, the growth amounted to 0.272 ± 0.074 in the experiment on E. coli TESEC Mtb Asd (setting [10]), 0.409 ± 0.021 in the experiment with E. coli TESEC Mtb Asd (setting [11]), 0.413 ± 0.011 in the experiment with E. coli TESEC Mtb Alr [3] (setting [12]) and 0.334 ± 0.023 in the experiment on E. coli TESEC Mtb Alr [3] (setting [13]).

For the compound `CC1C=CC=CCCC=CC=CC=CC=CC(OC2OC(C)C(O)C(N)C2O)CC2OC(O)(CC(O)C(O)CCC(O)CC(O)CC(O)CC(=O)OC(C)C(C)C1O)CC(O)C2C(=O)O` (stereo unspecified) [Nystatine], the growth in experiment [1] is 0.297 ± 0.0097; in the experiment on E. coli TESEC Mtb Alr [2] (setting [5]) it was 0.307 ± 0.025; in the experiment with E. coli TESEC Mtb Alr [2] (setting [6]), 0.2338 ± 0.0013; in the experiment with E. coli TESEC Mtb Alr [2] (setting [7]), 0.345 ± 0.014; in the experiment on E. coli TESEC Mtb Alr [2] (setting [8]), 0.1538 ± 0.0011; with E. coli TESEC Mtb Alr [2] (setting [9]), 0.188 ± 0.0066. The growth in the experiment on E. coli TESEC Mtb Asd (setting [10]) was 0.23 ± 0.021; with E. coli TESEC Mtb Asd (setting [11]), 0.256 ± 0.023; in the experiment with E. coli TESEC Mtb Alr [3] (setting [12]) it was 0.431 ± 0.0073; in the experiment with E. coli TESEC Mtb Alr [3] (setting [13]), 0.345 ± 0.016.

In the case of `COc1ccc(CN2CCNCC2)c(OC)c1OC` [Trimetazidine dihydrochloride], the growth in experiment [1] was 0.228 ± 0.0052; in the experiment with E. coli TESEC Mtb Alr [2] (setting [5]), 0.3105 ± 0.0026; with E. coli TESEC Mtb Alr [2] (setting [6]), 0.268 ± 0.0047; with E. coli TESEC Mtb Alr [2] (setting [7]), 0.23 ± 0.024; with E. coli TESEC Mtb Alr [2] (setting [8]) it was 0.172 ± 0.0071; in the experiment with E. coli TESEC Mtb Alr [2] (setting [9]), 0.162 ± 0.0046. In addition, the growth in the experiment with E. coli TESEC Mtb Asd (setting [10]) is 0.301 ± 0.068; in the experiment on E. coli TESEC Mtb Asd (setting [11]), 0.307 ± 0.11; with E. coli TESEC Mtb Alr [3] (setting [12]), 0.409 ± 0.014; with E. coli TESEC Mtb Alr [3] (setting [13]), 0.33 ± 0.019.

Source of the values: the supplement of paper PMC9262897, “Low-cost anti-mycobacterial drug discovery using engineered E. coli” (Nature Communications, 2022).
